# Results taken from PubChem BioAssay AID1930 (Vanderbilt High Throughput Screening Facility, 2009).
# Calls of active or inactive are those of the source. How the calls were made is not given here.
# Target: Muscarinic acetylcholine receptor M2 (Homo sapiens) (UniProt P08172)
# Experiment: ACh potency shift at human M2 – cell-based, Gqi5 chimera, calcium, selectivity assay for M4 PAM project (AID 1930)
# Settings: hM2/Gqi5 cells, ACh calcium response fold-shift; series mostly up to 10 µM; ACh response, % of max: at the top concentration
# Sequence of Muscarinic acetylcholine receptor M2 (Homo sapiens) (P08172 whole entry, looked up): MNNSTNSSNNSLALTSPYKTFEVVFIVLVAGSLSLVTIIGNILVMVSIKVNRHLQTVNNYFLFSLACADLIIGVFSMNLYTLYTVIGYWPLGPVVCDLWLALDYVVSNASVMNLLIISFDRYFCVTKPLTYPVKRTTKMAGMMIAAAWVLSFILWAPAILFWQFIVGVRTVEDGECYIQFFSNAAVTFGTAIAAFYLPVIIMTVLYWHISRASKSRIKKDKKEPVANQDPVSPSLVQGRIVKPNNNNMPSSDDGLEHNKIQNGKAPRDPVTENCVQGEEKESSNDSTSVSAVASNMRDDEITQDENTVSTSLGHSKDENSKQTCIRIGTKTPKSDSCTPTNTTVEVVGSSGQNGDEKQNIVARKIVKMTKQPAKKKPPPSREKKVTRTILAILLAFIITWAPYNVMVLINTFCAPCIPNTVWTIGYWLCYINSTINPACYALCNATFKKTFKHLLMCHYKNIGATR
row,Compound,"ACh response, % of max"
1,COc1ccc(CNC(=O)c2sc3nc(OCc4ccncc4)cc(C)c3c2N)cc1,102 (inactive)
2,Cc1cc(OCCN2CCOCC2)nc2sc(C(=O)NC(C)(C)C)c(N)c12,96.2 (inactive)
3,Cc1cc(OCc2ccncc2)nc2sc(C(=O)NCc3cc(F)ccc3F)c(N)c12,95.8 (inactive)
4,Cc1cc(OCc2ccncc2)nc2sc(C(=O)NCc3cccc(F)c3F)c(N)c12,97.2 (inactive)
